According to PubChem BioAssay (Tox21):
Results filed as inconclusive are left out. Calls of active or inactive are those of the source. Unless noted, the call rests on the fitted dose curve.

How the values were obtained:
[1] = Nuclear factor erythroid 2-related factor 2/antioxidant responsive element (Nrf2/ARE) small molecule agonists: qHTS cell viability counter screen in human keratinocytes (AID 1919968; active means well fitted curve in the direction sought with a large enough effect in the repeat runs; an effect the other way counts as inactive or inconclusive; further: nearly all actives have a fitted effect of over 55% in size; further: potency means the concentration at half of the fitted maximal effect)
Outline: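 HaCaT ARE reporter line, 1,500 cells/well; 5 h settle, 37 C/5% CO2; cpd in DMSO pinned; 23 h exposure; CellTiter-Fluor, 1 h; fluorescence.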

[2] = biological target: Gonadotropin-releasing hormone receptor (Homo sapiens) (UniProt P30968); test: Human gonadotropin-releasing hormone receptor (GnRHR) small molecule agonists, calcium flux assay in GnRHR-HEK293 cells (AID 1920063); further: nearly all actives have a fitted effect of over 35% in size
Sequence of Gonadotropin-releasing hormone receptor (Homo sapiens) (P30968 whole entry, looked up): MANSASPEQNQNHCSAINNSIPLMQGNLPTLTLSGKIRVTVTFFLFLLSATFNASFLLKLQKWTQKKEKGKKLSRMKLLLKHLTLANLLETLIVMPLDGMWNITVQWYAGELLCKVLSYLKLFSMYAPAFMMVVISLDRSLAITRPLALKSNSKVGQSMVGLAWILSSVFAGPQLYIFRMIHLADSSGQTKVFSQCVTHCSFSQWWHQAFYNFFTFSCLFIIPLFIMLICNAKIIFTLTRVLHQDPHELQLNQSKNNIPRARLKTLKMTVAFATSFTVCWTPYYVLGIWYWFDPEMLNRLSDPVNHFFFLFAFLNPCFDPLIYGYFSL
Outline: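 GnRHR-HEK293, 1500 cells/well, 18 h 37 C/5% CO2; Ca dye 1 h 37 C; cpd pinned (DMSO), agonist mode; kinetic FL 480/540, 3 min, 1 s reads; 15 conc, n=3.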

[3] = biological target: KiSS-1 receptor (Homo sapiens) (UniProt Q969F8); test: Human kisspeptin (KISS1R) small molecule agonists, calcium flux assay in KISS1R-HEK293 cells (AID 1920064; active means well fitted curve in the direction sought with a large enough effect in the repeat runs; an effect the other way counts as inactive or inconclusive)
Sequence of KiSS-1 receptor (Homo sapiens) (Q969F8 whole entry, looked up): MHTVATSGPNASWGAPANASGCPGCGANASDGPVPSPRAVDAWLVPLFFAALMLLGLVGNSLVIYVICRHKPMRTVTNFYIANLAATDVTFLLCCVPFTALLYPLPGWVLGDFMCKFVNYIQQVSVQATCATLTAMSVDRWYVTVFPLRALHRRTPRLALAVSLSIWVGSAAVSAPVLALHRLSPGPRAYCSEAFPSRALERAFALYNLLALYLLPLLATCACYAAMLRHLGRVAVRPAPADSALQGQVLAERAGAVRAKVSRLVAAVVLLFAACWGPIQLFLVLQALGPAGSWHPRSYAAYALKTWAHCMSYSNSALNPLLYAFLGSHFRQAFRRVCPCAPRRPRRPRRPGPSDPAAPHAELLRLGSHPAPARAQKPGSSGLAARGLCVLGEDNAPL
Outline: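 Stable human KISS1R HEK293 line; 18 h plating, 37 C/5% CO2; calcium dye 1 h 37 C; compound pin transfer; kinetic fluorescence Ex/Em 480/540, 3 min.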

[4] = G protein-coupled receptor (GPCR) small molecule agonists, calcium flux assay: HEK293 wild type cell line counter screen (AID 1920065)
Outline: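 Kinetic fluorescence at Ex/Em 480/540, recorded every second over 3 min, served as the read-out after compound addition. Each compound was tested at 15 concentrations in triplicate on cells pre-loaded with calcium dye for 1 h.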

[5] = p53 small molecule agonists, cell-based qHTS assay with human liver microsomes (AID 1963577);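 further: p53 response element beta-lactamase reporter cells with liver microsomes plus NADPH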
Outline: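 Metabolically competent format: test substances, human liver microsomes and NADPH (both 0.5 mg/mL final) incubated with p53RE-bla cells 16 h at 37 C. Beta-lactamase reporter signal then quantified by fluorescence.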

[6] = p53 small molecule agonists, cell-based qHTS assay with rat liver microsomes (AID 1963578)
Outline: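 Each plate received p53RE-bla cells, then compound, then rat liver microsomes and NADPH (both 0.5 mg/mL final). Plates were held 16 h at 37 C, and beta-lactamase activity was detected with LiveBLAzer over 2 h.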

[7] = p53 small molecule agonists, cell-based qHTS assay with human liver microsomes: qHTS cell viability counter screen (AID 1963579); further: nearly all actives have a fitted effect of over 45% in size
Outline: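 Tox21 library compounds, delivered from DMSO stocks, were tested on p53RE-bla cells together with 0.5 mg/mL human liver microsomes and 0.5 mg/mL NADPH (final) over 16 h at 37 C; CellTiter-Glo luminescence served as the cytotoxicity measure.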

[8] = p53 small molecule agonists, cell-based qHTS assay with rat liver microsomes: qHTS cell viability counter screen (AID 1963580); further: nearly all actives have a fitted effect of over 45% in size
Outline: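 Viability is assessed in parallel with the p53 reporter read: HCT-116 p53RE-bla cells receive compounds plus rat microsomes and NADPH (0.5 mg/mL final apiece), incubate 16 h at 37 C, and then CellTiter-Glo luminescence is recorded.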

[9] = p53 small molecule agonists, cell-based qHTS assay: qHTS cell viability counter screen (AID 1963581); further: nearly all actives have a fitted effect of over 45% in size
Outline: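 HCT-116 p53RE-bla cells, 4,000/well, plated 5 h before compound pin transfer; 16 h at 37 C; bla substrate 2 h RT; then CellTiter-Glo, 30 min RT, luminescence.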

[10] = p53 small molecule agonists, cell-based qHTS assay (AID 1963582; active means well fitted activation curve with a large enough effect in the signal ratio in the repeat runs, not every such curve was filed as active; the % refers to the signal ratio)
Outline: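 Reporter line: p53RE-bla. Pre-incubation 5 h, 37 C, 5% CO2; compound (DMSO, pin tool) 16 h, 37 C; B/G FRET substrate 2 h RT; fluorescence intensity read.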

[11] = biological target: 5-hydroxytryptamine receptor 2A (Homo sapiens) (UniProt P28223); test: 5-hydroxytryptamine receptor 2A (HTR2A) small molecule antagonists, cell-based qHTS assay (AID 1963586); further: nearly all actives have a fitted effect of over 45% in size
Sequence of 5-hydroxytryptamine receptor 2A (Homo sapiens) (P28223 whole entry, looked up): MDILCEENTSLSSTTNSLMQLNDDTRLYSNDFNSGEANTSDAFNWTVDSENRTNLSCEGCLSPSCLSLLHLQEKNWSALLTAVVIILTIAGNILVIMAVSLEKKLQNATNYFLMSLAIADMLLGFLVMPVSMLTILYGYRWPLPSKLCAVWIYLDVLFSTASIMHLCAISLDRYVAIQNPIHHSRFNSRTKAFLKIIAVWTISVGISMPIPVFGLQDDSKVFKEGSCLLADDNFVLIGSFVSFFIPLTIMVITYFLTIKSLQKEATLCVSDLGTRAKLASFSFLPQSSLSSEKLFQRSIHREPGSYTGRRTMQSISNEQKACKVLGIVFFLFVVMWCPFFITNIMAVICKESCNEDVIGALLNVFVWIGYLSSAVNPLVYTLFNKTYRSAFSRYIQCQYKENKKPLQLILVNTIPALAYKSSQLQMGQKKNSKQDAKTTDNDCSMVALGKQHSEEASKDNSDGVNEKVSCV
Outline: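 Antagonist-mode intracellular calcium assay: DOI (4 nM) added after 5 min compound pre-incubation at room temperature to dye-loaded HTR2A-CHO cells. Fluorescence followed for 3 min, sampled every second.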

[12] = biological target: 5-hydroxytryptamine receptor 2A (Homo sapiens) (UniProt P28223); test: 5-hydroxytryptamine receptor 2A (HTR2A) small molecule agonists, cell-based qHTS assay (AID 1963587); further: nearly all actives have a fitted effect of over 30% in size; further: potency means the concentration at half of the fitted maximal effect
Outline: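 CHO cells stably expressing human HTR2A, plated 18 h, loaded with calcium dye 1 h at 37 C. Agonist mode: compounds added and intracellular calcium fluorescence recorded kinetically for 2 min at 1 sec intervals.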

[13] = biological target: Muscarinic acetylcholine receptor M1 (Homo sapiens) (UniProt P11229); test: Cholinergic receptor muscarinic 1 (CHRM1) small molecule antagonists, cell-based qHTS assay (AID 1963588); further: nearly all actives have a fitted effect of over 40% in size; further: potency means the concentration at half of the fitted maximal effect
Sequence of Muscarinic acetylcholine receptor M1 (Homo sapiens) (P11229 whole entry, looked up): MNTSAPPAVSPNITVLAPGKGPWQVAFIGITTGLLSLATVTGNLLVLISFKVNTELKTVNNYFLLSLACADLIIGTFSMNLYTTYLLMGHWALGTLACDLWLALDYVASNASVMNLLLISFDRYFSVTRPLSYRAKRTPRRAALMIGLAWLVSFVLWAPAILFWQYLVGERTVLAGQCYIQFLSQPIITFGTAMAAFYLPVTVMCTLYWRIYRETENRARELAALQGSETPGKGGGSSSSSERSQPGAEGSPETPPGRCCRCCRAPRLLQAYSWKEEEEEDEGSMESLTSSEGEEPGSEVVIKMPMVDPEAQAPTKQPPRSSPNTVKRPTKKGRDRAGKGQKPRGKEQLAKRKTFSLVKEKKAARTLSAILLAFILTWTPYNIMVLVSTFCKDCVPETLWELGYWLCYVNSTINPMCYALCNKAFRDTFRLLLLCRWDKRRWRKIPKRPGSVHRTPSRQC
Outline: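 CHRM1-CHO calcium-flux assay, antagonist mode. Cells were seeded 18 h, dye-loaded 1 h at 37 C and given compound for 5 min at RT, then acetylcholine was added at 50nM. FDSS fluorescence was read 3 min; 15 concentrations, three runs.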

[14] = biological target: Muscarinic acetylcholine receptor M1 (Homo sapiens) (UniProt P11229); test: Cholinergic receptor muscarinic 1 (CHRM1) small molecule agonists, cell-based qHTS assay (AID 1963589); further: nearly all actives have a fitted effect of over 35% in size
Outline: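 Human M1 in stable CHO line; 18 h plating, 1 h dye load 37 C; cpd added (agonist mode); Ca2+ fluorescence kinetic read, 1 s intervals; 15 conc, 3 runs.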

[15] = biological target: Beta-2 adrenergic receptor (Homo sapiens) (UniProt P07550); test: Adrenergic beta2 receptor (ADRB2) small molecule antagonists, cell-based qHTS assay (AID 1963592); further: series mostly up to about 92 µM; nearly all actives have a fitted effect of over 50% in size
Sequence of Beta-2 adrenergic receptor (Homo sapiens) (P07550 whole entry, looked up): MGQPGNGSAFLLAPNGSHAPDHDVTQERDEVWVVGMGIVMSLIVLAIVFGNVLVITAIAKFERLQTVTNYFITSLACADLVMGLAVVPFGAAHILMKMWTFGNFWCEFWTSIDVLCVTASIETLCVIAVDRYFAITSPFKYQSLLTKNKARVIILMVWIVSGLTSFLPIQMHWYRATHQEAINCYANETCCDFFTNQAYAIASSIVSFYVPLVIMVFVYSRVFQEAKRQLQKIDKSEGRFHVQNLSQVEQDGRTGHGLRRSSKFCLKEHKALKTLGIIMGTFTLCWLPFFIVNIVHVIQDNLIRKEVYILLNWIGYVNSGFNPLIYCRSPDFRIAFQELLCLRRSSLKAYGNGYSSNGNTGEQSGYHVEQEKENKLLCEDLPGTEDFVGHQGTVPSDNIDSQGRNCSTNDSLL
Outline: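 Cells (CHO, stable ADRB2 overexpression) incubated 18-20hr at 37C; compounds added from DMSO; agonist mix (1nM isoproterenol, 100uM IBMX, 25uM Ro-20-1724) added; 0.5hr RT; d2-cAMP and anti-cAMP-cryptate added; 1hr RT; 665/615 nm read.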

[16] = biological target: D(2) dopamine receptor (Homo sapiens) (UniProt P14416); test: Dopamine D2 receptor (DRD2) small molecule agonists, cell-based qHTS assay (AID 1963594); further: nearly all actives have a fitted effect of over 35% in size
Sequence of D(2) dopamine receptor (Homo sapiens) (P14416 whole entry, looked up): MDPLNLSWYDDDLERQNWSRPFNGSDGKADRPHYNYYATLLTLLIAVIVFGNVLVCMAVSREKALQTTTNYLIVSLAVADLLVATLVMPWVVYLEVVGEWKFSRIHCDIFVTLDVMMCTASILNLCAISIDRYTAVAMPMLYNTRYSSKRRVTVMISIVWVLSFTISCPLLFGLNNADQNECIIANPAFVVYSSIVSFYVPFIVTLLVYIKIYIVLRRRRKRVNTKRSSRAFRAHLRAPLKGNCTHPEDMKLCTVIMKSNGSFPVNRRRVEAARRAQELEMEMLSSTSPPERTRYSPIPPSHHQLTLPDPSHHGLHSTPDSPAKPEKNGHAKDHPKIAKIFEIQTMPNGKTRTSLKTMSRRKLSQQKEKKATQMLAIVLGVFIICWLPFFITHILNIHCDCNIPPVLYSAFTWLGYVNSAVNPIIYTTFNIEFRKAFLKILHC
Outline: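 HEK293 cells stably expressing human DRD2, pre-treated with PDE inhibitor Ro20-1724 (0.1 mM final) and compound 10 min at room temperature, then stimulated with NKH477 (200nM […]) for 30 min. cAMP read by HTRF (665/620 nm).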

[17] = biological target: D(2) dopamine receptor (Homo sapiens) (UniProt P14416); test: Dopamine D2 receptor (DRD2) small molecule antagonists, cell-based qHTS assay (AID 1963595; active means well fitted inhibition curve with a large enough effect in the signal ratio in the repeat runs, with a control signal flat; the % refers to the signal ratio)
Outline: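 In this cell-based antagonist screen, compounds act for 10 min at room temperature before a 30 min challenge with 12 nM quinpirole and 200 nM NKH477. cAMP is quantified by HTRF competition in DRD2-HEK293 cells containing 0.1 mM Ro20-1724.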

[18] = cAMP Responsive Elements (CRE) small molecule agonists, cell-based qHTS assay (AID 1963590)
Outline: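 HEK 293T CRE-bla, 2,000 cells/well, 18 h preincubation 37 C/5% CO2; cpds (DMSO) pinned, 3 h; LiveBLAzer B/G FRET substrate, 2 h RT.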

Measured: Potency

NC1(c2ccc(-c3nc4ccn5c(=O)[nH]nc5c4cc3-c3ccccc3)cc2)CCC1
active: [1] 29.8 µM | [12] 26.8 µM | [13] 2.9 µM
not listed: [18]
inactive: all other assays above

O=C(Cl)c1cc(C(=O)Cl)cc(C(=O)Cl)c1
not listed: [13]
inactive: all other assays above

C=CC(=O)OCCOc1ccccc1
not listed: [11] | [18]
inactive: all other assays above

CCCCCCCC/C=C\CCCCCCCC(=O)OCCOC(=O)CCCCCCC/C=C\CCCCCCCC
not listed: [13]
inactive: all other assays above
